Reference: PubChem BioAssay AID2284423 (EPA ToxCast)
Records with an inconclusive call do not appear. Active and inactive are the calls of the source. Rule for the calls: active = hit-call score of the fitted dose curve at least 0.9, where 1 is the maximum; inconclusive = response in the unintended direction; inactive = score below 0.9.

Test system: SRY-box transcription factor 17 (SOX17) Protein Expression, SOX17 (gene 64321)
Assay: CCTE_Deisenroth_DEVTOX-GLR_Ecto_SOX17: CCTE's DevTox GLR-Ecto Assay Evaluation of SRY-box transcription factor 17 (SOX17) Protein Expression, Deisenroth Lab
Procedure: CCTE_Deisenroth_DEVTOX-GLR_Ecto assay is a cell-based, multiplex-readout assay that uses RUES2-GLR, a human pluripotent cell line, with measurements taken at 48 hours after chemical dosing in a 384-well microplateCCTE_Deisenroth_DEVTOX-GLR_Ecto_SOX17 is 1 of 4 assay components calculated from the CCTE_Deisenroth_DEVTOX-GLR_Ecto assay and it measures an the percentage of cells in an endoderm state. Using a type of inducible fluorescent protein reporter, gain-of-signal activity can be used to understand changes in gene expression with fluorescent microscopy. The percentage of SOX17+ cells are determined by calculating the number of SOX17+ cells divided by the cell count. To generalize the intended target to other relatable targets, this assay component is annotated to the transcription factor intended target family, where the subfamily is SRY-related HMG-box.Data from the assay component CCTE_Deisenroth_DEVTOX-GLR_Ecto_SOX17 was analyzed as 1 assay endpoint. The endpoint is the percent SOX17+ cell population minus the 0.2% DMSO control in the CCTE_Deisenroth_DEVTOX-GLR_Ecto assay. This assay endpoint can be referred to as a secondary readout since this assay has produced multiple assay endpoints where this one serves as a measure of endoderm differentiation.
All assay protocols are aligned to the DevTox GLR-Endo assay workflow. Cells are seeded into 384-well microplates for 24 hours prior to initiating differentiation in defined media for a total duration of 48 hours. A total of two chemical exposures are administered in 24-hour intervals during the 48-hour differentiation period. At the assay termination point, cells are fixed and stained with a fluorescent dye demarcating the nucleus. High-content imaging is used to acquire brightfield and fluorescent channel images across 5 fields per well. Cell identification and mean biomarker fluorescence intensities are calculated with image analysis software to determine the total cell counts for viability assessment and the biomarker expression frequency for each lineage-dependent assay. A typical experimental design tests a 10-point concentration series (1 nM - 200 uM) for 28 compounds in single technical replicate. Assay plate controls include non-differentiated pluripotent cells (baseline control), lineage-specific differentiated cells (differentiation control), and DMSO solvent exposed differentiated cells (solvent control). Experiments typically comprise a minimum of four experimental replicates (n=4).

SMILES | AC50 | outcome
CC1=C(/C=C/C(C)=C/C=C/C(C)=C/C(=O)O)C(C)(C)CCC1 | 171 µM (active) | –
CC1=C(/C=C/C(C)=C/C=C/C(C)=C\C(=O)O)C(C)(C)CCC1 | 183 µM (active) | –
O=C1NC(=O)C(c2ccccc2)(c2ccccc2)N1 | – | inactive
CN(Cc1cnc2nc(N)nc(N)c2n1)c1ccc(C(=O)N[C@@H](CCC(=O)O)C(=O)O)cc1 | – | inactive
O=C1CCC(N2C(=O)c3ccccc3C2=O)C(=O)N1 (configuration not stated) | – | inactive
CCN(CC)CCNC(=O)c1c(C)[nH]c(/C=C2\C(=O)Nc3ccc(F)cc32)c1C | 1.14 µM (active) | –
CS(=O)(=O)OCCCCOS(C)(=O)=O | 100 µM (active) | –
CCCC(CCC)C(=O)O | – | inactive
CC/C(=C(/CC)c1ccc(O)cc1)c1ccc(O)cc1 | – | inactive
CC(C)(c1ccc(O)cc1)c1ccc(O)cc1 | – | inactive
O=c1[nH]cc(F)c(=O)[nH]1 | 32 µM (active) | –
O=C1NS(=O)(=O)c2ccccc21 | – | inactive
